Experimental data: PubChem BioAssay (Tox21)
Inconclusive results are not listed. Active and inactive are the calls of the source. Unless noted, calls follow the shape of the dose curve; as a rule, active = well fitted curve in the direction sought with a large enough effect in the repeat runs; inconclusive = weak or mixed curves; inactive = no such curve, though single readings can be large; an effect the other way counts as inactive or inconclusive.

Assays:
[1] = qHTS assay for small molecules that induce genotoxicity in human embryonic kidney cells expressing luciferase-tagged ATAD5 (AID 651632); also: nearly all actives have a fitted effect of over 15% in size
Summary of the method: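 Test compounds were delivered by pin tool onto HEK293T reporter cells (2,000/well) expressing ATAD5 fused to luciferase. After 16 hr at 37C, 5% CO2, Amplite was added for 30 min at room temperature and luminescence was measured.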

[2] = qHTS assay for small molecule agonists of the p53 signaling pathway - cell viability (AID 651633; calls by dose curve;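 also: p53RE-bla HCT reporter cells with a stable beta-lactamase p53 reporter; series mostly up to about 83 µM; nearly all actives have a fitted effect of over 30% in size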)
Summary of the method: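 Viability counter-read: CellTiter-Glo luminescence (30 min, room temperature) in the same p53RE-bla plates. These plates had been exposed to compounds for 16 h at 37 C.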

[3] = qHTS assay for small molecules that induce genotoxicity in human embryonic kidney cells expressing luciferase-tagged ATAD5 - cell viability (AID 651634; calls by dose curve; also: nearly all actives have a fitted effect of over 25% in size)
Summary of the method: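 Quantitative high-throughput format. HEK293T cells expressing ATAD5 fused to luciferase were plated at 2,000 cells/well and treated 15.5 hr with compound versus DMSO. Viability was determined by fluorescent live-cell protease substrate, 30 min at 37C.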

[4] = qHTS assay for small molecule disruptors of the mitochondrial membrane potential - cell viability (AID 720634; calls by dose curve;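 also: human HepG2 liver cancer cells; series mostly up to about 83 µM; nearly all actives have a fitted effect of over 20% in size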)
Summary of the method: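 Same-well counter-screen: following the MMP dye addition, CellTiter-Glo was added to 1 hr compound-treated HepG2 cells and luminescence read after 30 min at room temperature.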

[5] = qHTS assay for small molecule disruptors of the mitochondrial membrane potential (AID 720635)
Summary of the method: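 Mitochondrial membrane potential tracked with Mito-MPS dye, red aggregates (ex 540/em 590 nm) against green monomers (ex 490/em 535 nm). Compound treatment 1 hr at 37C, dye 30 min in HepG2.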

[6] = qHTS assay to test for compound auto fluorescence at 590 nm (red) in HepG2 cells (AID 720674)
Summary of the method: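 We screened compounds on adherent HepG2 cells, incubating them for an hour at 37 C in 5% CO2 before reading emission at 590 nm under 540 nm excitation; values reflect equivalence to Rose Bengal sodium fluorescence.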

[7] = qHTS assay to test for compound auto fluorescence at 535 nm (green) in HepG2 cells (AID 720675)
[8] = qHTS assay to test for compound auto fluorescence at 460 nm (blue) in HEK293 cells (AID 720678)
Summary of the method: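 Triamterene serves as the blue fluorophore standard. Compound signal at 405/460 nm is read in HEK293 wells (2,000 cells, 10% dialyzed FBS) after overnight treatment at 37C.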

[9] = qHTS assay to test for compound auto fluorescence at 590 nm (red) in HEK293 cells (AID 720679)
Summary of the method: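 We plated HEK293 cells in 10% dialyzed FBS medium, let them adhere for 4-5 hr, then added 23 nL compound. Overnight at 37C and 5% CO2 preceded fluorescence measurement at 540/590nm.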

[10] = qHTS assay to test for compound auto fluorescence at 535 nm (green) in HEK293 cells (AID 720680)
[11] = qHTS assay to test for compound auto fluorescence at 460 nm (blue) in HEK293 cell free culture (AID 720681)
Summary of the method: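 Blue fluorescence (Ex 405/Em 460 nm, triamterene-equivalent) was read immediately after pin transfer of compound or DMSO into medium (DMEM, 10% FBS) without cells.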

[12] = qHTS assay to test for compound auto fluorescence at 535 nm (green) in HEK293 cell free culture (AID 720682)
Summary of the method: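 Intrinsic compound fluorescence is measured in culture medium containing 10% FBS, with excitation at 485 nm and detection at 535 nm, referenced to fluorescein.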

[13] = qHTS assay to test for compound auto fluorescence at 590 nm (red) in HEK293 cell free culture (AID 720683)
Summary of the method: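 Red-channel autofluorescence of compounds in culture medium (DMEM, 10% FBS), no cells, measured at 540/590 nm. Rose Bengal sodium is the reference fluorophore for equivalence.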

[14] = qHTS assay to test for compound auto fluorescence at 590 nm (red) in HepG2 cell free culture (AID 720684)
Summary of the method: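 Cell-free; medium MEM + 10% FBS; compound or DMSO added by pintool; read Ex 540/Em 590 nm; Rose Bengal sodium as red reference fluorophore.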

[15] = qHTS assay to test for compound auto fluorescence at 460 nm (blue) in HepG2 cell free culture (AID 720685)
Summary of the method: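 Cell-free plates of MEM plus 10% FBS received 23 nL compound or DMSO vehicle; blue-channel (405/460 nm) intensity scored against triamterene as reference fluorophore.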

[16] = qHTS assay to test for compound auto fluorescence at 535 nm (green) in HepG2 cell free culture (AID 720686)
[17] = qHTS assay to test for compound auto fluorescence at 460 nm (blue) in HepG2 cells (AID 720687)
Summary of the method: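 Blue-channel autofluorescence (Ex/Em 405/460 nm, triamterene-equivalent) was measured after 1 hr compound exposure at 37 C, 5% CO2. Cells were HepG2, plated overnight at 37 C in MEM plus 10% FBS.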

[18] = target: Glucocorticoid receptor (Homo sapiens) (UniProt P04150); experiment: qHTS assay to identify small molecule agonists of the glucocorticoid receptor (GR) signaling pathway (AID 720691; active = well fitted activation curve with a large enough effect in the signal ratio in the repeat runs, not every such curve was filed as active; the % refers to the signal ratio)
Chain of Glucocorticoid receptor (Homo sapiens) (P04150 whole entry, looked up): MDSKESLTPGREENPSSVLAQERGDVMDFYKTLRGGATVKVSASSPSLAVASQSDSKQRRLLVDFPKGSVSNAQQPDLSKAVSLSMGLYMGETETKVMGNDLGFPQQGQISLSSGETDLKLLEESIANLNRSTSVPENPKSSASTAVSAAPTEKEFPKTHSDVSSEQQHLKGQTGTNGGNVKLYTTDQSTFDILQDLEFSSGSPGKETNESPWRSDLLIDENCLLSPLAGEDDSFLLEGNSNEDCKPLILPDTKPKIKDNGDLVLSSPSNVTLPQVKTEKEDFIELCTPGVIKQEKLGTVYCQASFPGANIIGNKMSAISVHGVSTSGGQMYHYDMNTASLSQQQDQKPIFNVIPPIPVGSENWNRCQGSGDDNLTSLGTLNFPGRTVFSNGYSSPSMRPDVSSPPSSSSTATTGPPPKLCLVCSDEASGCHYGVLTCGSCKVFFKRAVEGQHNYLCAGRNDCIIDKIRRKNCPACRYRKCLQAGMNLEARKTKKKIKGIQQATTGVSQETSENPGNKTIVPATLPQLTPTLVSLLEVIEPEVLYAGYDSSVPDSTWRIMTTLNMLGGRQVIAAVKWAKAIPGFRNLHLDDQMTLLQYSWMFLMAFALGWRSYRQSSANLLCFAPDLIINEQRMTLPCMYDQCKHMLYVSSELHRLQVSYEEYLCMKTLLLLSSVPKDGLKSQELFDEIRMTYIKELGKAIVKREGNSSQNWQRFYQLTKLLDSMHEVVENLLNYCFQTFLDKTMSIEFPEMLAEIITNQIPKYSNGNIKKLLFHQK
Summary of the method: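 A HeLa cervical cancer line expressing GR and a glucocorticoid response element-driven beta-lactamase gene is treated with compounds for 18 h; LiveBLAzer B/G FRET substrate is then applied and fluorescence read.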

[19] = target: Glucocorticoid receptor (Homo sapiens) (UniProt P04150); experiment: qHTS assay to identify small molecule antagonists of the glucocorticoid receptor (GR) signaling pathway (AID 720692; active = well fitted inhibition curve with a large enough effect in the signal ratio in the repeat runs, not every such curve was filed as active; the % refers to the signal ratio)
Summary of the method: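 GRE-bla HeLa line, dex-stimulated (5 nM final). Compound exposure 18 h, 37 C. Beta-lactamase FRET read after 2 h RT substrate.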

[20] = qHTS assay for small molecule agonists of the p53 signaling pathway (AID 651631; calls by dose curve; also: nearly all actives have a fitted effect of over 15% in size)
Summary of the method: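 Fluorescence intensity from cleaved LiveBLAzer B/G substrate (2 h, room temperature) served as the signal. Beforehand, HCT-116 reporter cells bearing p53 response elements were treated 16 h at 37 °C with DMSO-dissolved compounds.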

Measured: Potency

CN(C)c1ccc(O)c2c1C[C@H]1C[C@H]3[C@H](N(C)C)C(=O)C(C(N)=O)=C(O)[C@@]3(O)C(=O)C1=C2O
inactive: [1] | [2] | [3] | [4] | [5] | [6] | [7] | [8] | [9] | [10] | [11] | [12] | [13] | [14] | [15] | [16] | [17] | [18] | [19]

CCOCC(=O)O
inactive: [1] | [2] | [3] | [4] | [5] | [6] | [7] | [8] | [9] | [10] | [11] | [12] | [13] | [14] | [15] | [16] | [17] | [18] | [19]

CC(=O)CCC=C(C)C
inactive: [1] | [2] | [3] | [4] | [5] | [6] | [7] | [8] | [9] | [10] | [11] | [12] | [13] | [14] | [15] | [16] | [17] | [18] | [19]

CNC(=O)Oc1ccc2c(c1)[C@]1(C)CCN(C)[C@@H]1N2C
inactive: [20] | [2] | [3] | [4] | [6] | [7] | [8] | [9] | [10] | [11] | [12] | [13] | [14] | [15] | [16] | [18]

O=C(O)c1ccccc1C(=O)O
inactive: [20] | [2] | [3] | [4] | [5] | [6] | [8] | [9] | [10] | [11] | [12] | [13] | [14] | [15] | [16] | [17] | [18] | [19]

CCCCCCCC=O
inactive: [1] | [2] | [3] | [4] | [6] | [7] | [8] | [9] | [10] | [11] | [12] | [13] | [14] | [15] | [16]

O=C(OCC1CCC2OC2C1)C1CCC2OC2C1 (stereo unspecified)
inactive: [1] | [2] | [3] | [4] | [5] | [6] | [8] | [10] | [11] | [12] | [13] | [14] | [15] | [16] | [17] | [18] | [19]

O=C(O)c1ccc(S(=O)(=O)N(Cl)Cl)cc1
inactive: [1] | [2] | [3] | [4] | [5] | [6] | [7] | [8] | [10] | [11] | [12] | [13] | [14] | [15] | [16] | [17] | [18] | [19]
